As usually defined, the AC50 is the midpoint of the concentration-response curve, whichever way the signal moves.

Records with an inconclusive call do not appear. The source made the active and inactive calls. The calls were made as follows, unless noted: active = hit-call score of the fitted dose curve at least 0.9, where 1 is the maximum; inactive = score below 0.9.

Our source for the outcome and AC50 values is PubChem BioAssay (EPA / NIEHS).

X-box-binding protein 1 (Homo sapiens), sequence (P17861 whole entry, looked up): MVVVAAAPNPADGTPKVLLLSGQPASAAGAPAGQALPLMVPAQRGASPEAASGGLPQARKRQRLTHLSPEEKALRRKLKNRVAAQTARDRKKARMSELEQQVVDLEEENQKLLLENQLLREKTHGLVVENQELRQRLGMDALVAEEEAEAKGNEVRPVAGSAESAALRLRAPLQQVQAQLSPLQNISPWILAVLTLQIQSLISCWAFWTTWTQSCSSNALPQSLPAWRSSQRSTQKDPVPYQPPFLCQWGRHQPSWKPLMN

The target of the first assay is X-box-binding protein 1 (Homo sapiens) (UniProt P17861). The experiment in a line: ATG_Xbp1_CIS: Attagene CIS-FACTORIAL HepG2 Assay for human X-box Binding Protein 1 (XBP1) (AID 2282972). The settings on record: HepG2 XBP1 cis-element reporter, Attagene multiplex; actives raise or lower the signal. The gist of the method:
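Changes in reporter transcript abundance, read by RT-PCR and capillary electrophoresis, reflect endogenous transcription factor activity. Transfected HepG2 cells received compound for 24 hours; DMSO defined baseline for bidirectional analysis.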
Regarding `CC1=NN(c2ccc(S(=O)(=O)O)cc2)C(=O)C1`, the result was inactive.

Turning to `NCc1ccco1`, the result was inactive.

On to `OCc1cccc(Oc2ccccc2)c1`, for which the compound was called inactive.

As for `C=C(C)C(=O)OCCOCCOCCOCCOC(=O)C(=C)C`, the call was inactive.

Consider `c1ccc2[nH]cnc2c1`, for which the outcome was inactive.

Regarding `CCCCCCCCCCCCCC(=O)OCC(O)CO` (configuration not stated), the compound was called inactive.

In the case of `COc1ccc(CCN2CCC(Nc3nc4ccccc4n3Cc3ccc(F)cc3)CC2)cc1`, the compound was classed as inactive.

Turning to `COCCc1ccc(OCC(O)CNC(C)C)cc1` (configuration not stated), the call was inactive.

For `CCCC(O)C(O)CO` (configuration not stated), the call was inactive.

As for `CC=Cc1ccc(OC)c(OC)c1`, the compound was called inactive.

Regarding `COC(=O)Nc1ccc(Cl)c(Cl)c1`, the AC50 is 26.7 µM (active).

For the compound `CC(C)(C)c1ccc(C(=O)O)cc1`, the call was inactive.

In the case of `Cc1c(Cl)cccc1[N+](=O)[O-]`, the outcome was inactive.

As to `CC(=O)c1ccccn1`, the compound was classed as inactive.

As for `CC(C)c1ccccc1O`, the compound was called inactive.

Regarding `Nc1ccc(Cl)c([N+](=O)[O-])c1`, the result was inactive.

`CS(=O)(=O)c1ccc(Cl)cc1`: the result was inactive.

In the case of `COc1cc(CCC(C)=O)ccc1O`, the compound was called inactive.

Turning to `O=Cc1ccccc1S(=O)(=O)O`, the result was inactive.

For the compound `CCCCCCOC(=O)C(C)C`, the result was inactive.

For `O=C1NC2NC(=O)NC2N1` (configuration not stated), the compound was classed as inactive.

As to `CC(C)CCOC(=O)c1ccccc1`, the compound was classed as inactive.

For `COc1ccc(CCC(C)=O)cc1`, the compound was called inactive.

Regarding `COC(CC(C)CCCC(C)(C)O)OC` (configuration not stated), the result was inactive.

For `C[Si](C)(C)O[Si](C)(C)C`, the compound was classed as inactive.

For `OC[C@H]1O[C@@H](Oc2ccc(O)cc2)[C@H](O)[C@@H](O)[C@@H]1O`, the compound was classed as inactive.

Turning to `CC1(C)O[C@@H]2[C@@H](CO[C@@]3(COS(N)(=O)=O)OC(C)(C)O[C@@H]23)O1`, the compound was classed as inactive.

`C=C(C)C(=O)OCCOCCOCCOC(=O)C(=C)C`: the compound was classed as inactive.

With `Cc1ccc(C)o1`, the call was inactive.

On to `CCCCCC(=O)CC`, for which the compound was called inactive.

Turning to `O=C1CCCC=CCCCCCCCCCC1`, the AC50 is 55.6 µM (active).

For `C=C(C)C(=O)OCCOC1CC2CC1C1C=CCC21` (configuration not stated), the outcome was inactive.

Turning to `C=COCCOCCOC=C`, the outcome was inactive.

With `CCC1(C)NC(=O)NC1=O` (configuration not stated), the compound was called inactive.

`CCc1ccc(O)cc1`: the result was inactive.

Tested on in a further assay: not listed separately
The experiment in a line: ATG_M_19_TRANS: Attagene TRANS-FACTORIAL HepG2 Assay for M19 Transcription Factor (Internal Marker) (AID 2282974; active = hit-call score of the fitted dose curve at least 0.9, where 1 is the maximum). The conditions noted are these: HepG2 Attagene TRANS-FACTORIAL M19 internal marker reporter. The method, boiled down:
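After transfection of HepG2 with GAL4-UAS-driven reporter constructs, cells are dosed for 24 h. Total RNA is reverse-transcribed, reporter sequences PCR-amplified and labelled, then HpaI-digested and sized by capillary electrophoresis.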
As for `CC1=NN(c2ccc(S(=O)(=O)O)cc2)C(=O)C1`, the call was inactive.

As to `NCc1ccco1`, the result was inactive.

Regarding `OCc1cccc(Oc2ccccc2)c1`, the compound was called inactive.

Take `C=C(C)C(=O)OCCOCCOCCOCCOC(=O)C(=C)C`: the compound was classed as inactive.

For the compound `c1ccc2[nH]cnc2c1`, the result was inactive.

Take `COCCc1ccc(OCC(O)CNC(C)C)cc1` (configuration not stated): the call was inactive.

For the compound `CCCC(O)C(O)CO` (configuration not stated), the outcome was inactive.

As to `CC=Cc1ccc(OC)c(OC)c1`, the compound was called inactive.

With `Cc1occc(=O)c1OC(=O)C(C)C`, the compound was classed as inactive.

Consider `CC(C)(C)c1ccc(C(=O)O)cc1`, for which the call was inactive.

For `Cc1c(Cl)cccc1[N+](=O)[O-]`, the call was inactive.

Take `CC(C)c1ccccc1O`: the compound was called inactive.

On to `Nc1ccc(Cl)c([N+](=O)[O-])c1`, for which the outcome was inactive.

Consider `COC(C)(C)CCCC(C)CC=O` (configuration not stated), for which the compound was classed as inactive.

For the compound `COc1cc(CCC(C)=O)ccc1O`, the result was inactive.

In the case of `O=C1NC2NC(=O)NC2N1` (configuration not stated), the compound was called inactive.

For the compound `CC(C)CCOC(=O)c1ccccc1`, the outcome was inactive.

Take `COc1ccc(CCC(C)=O)cc1`: the call was inactive.

For `COC(=O)c1cccnc1`, the result was inactive.

Consider `COC(CC(C)CCCC(C)(C)O)OC` (configuration not stated), for which the result was inactive.

For `C[Si](C)(C)O[Si](C)(C)C`, the outcome was inactive.

As to `C=C(C)C(=O)OCCOCCOCCOC(=O)C(=C)C`, the compound was called inactive.

Consider `Cc1ccc(C)o1`, for which the compound was classed as inactive.

Consider `C=COCCOCCOC=C`, for which the outcome was inactive.

Regarding `CCC1(C)NC(=O)NC1=O` (configuration not stated), the call was inactive.

For `CCc1ccc(O)cc1`, the call was inactive.

`CCCCCCCCC=CCCCCCCCC1=NCCN1CCO`: the compound was classed as inactive.
